Inconclusive results are not listed. Where a call stands in place of a potency, no number is given. Calls of active or inactive are those of the source. Calls follow the shape of the dose curve; as a rule, active = well fitted inhibition curve with a large enough effect; inconclusive = small, poorly fitted or top-dose-only effect; inactive = flat fitted curve, though single readings scatter.

For this test, the target named is Aldehyde dehydrogenase, mitochondrial (Homo sapiens) (UniProt P05091). Briefly: qHTS for Inhibitors of the Aldehyde Dehydrogenase Family (ALDH2) Primary screen (AID 2061308). Also: nearly all actives have a fitted effect of over 55% in size. The settings on record: ALDH2 enzyme inhibition qHTS, 1536-well; series mostly up to 56 µM. A general note: Quantitative high-throughput screening tests each substance at several concentrations.
With `O=C(Nc1ccc(N(Cc2ccsc2)C(=O)Cn2nnc3ccccc32)cc1)C1CC1`, the Potency entry was “inactive”.

Take `CC1CC(=O)C2=C(O1)OC1(C)CCC3C(C)(C)C=CC(=O)C3(C)C1C2` (stereo not drawn): the Potency entry is “inactive”.

Consider `OC[C@H]1O[C@@H](OCCc2ccccc2)[C@H](O)[C@@H](O)[C@@H]1O`, for which the Potency result was “inactive”.

Take `Nc1nc(O)c(C2=C3C(=Nc4ccccc43)C(=O)NCC2)[nH]1`: the Potency result was “inactive”.

With `COC(=O)C1=CO[C@@H](O[C@@H]2O[C@H](CO)[C@@H](O)[C@H](O)[C@H]2O)[C@H]2[C@@H]1[C@H](O)C[C@]2(C)O`, the Potency entry is “inactive”.

For the compound `CCOc1ccc(-c2nn3ncccc3c2-c2ccc(S(C)(=O)=O)cc2)cc1`, the Potency entry is “inactive”.

As to `CC1(C)OC[C@H](NC(=O)Nc2ccc(Br)cc2Br)[C@H](c2ccccc2)O1`, the Potency result was “inactive”.

As to `CC1CCC2(CO)C(C(=O)O)=CCCC2C1(C)CCc1ccoc1` (stereo not drawn), the Potency entry is “inactive”.

These data come from PubChem BioAssay (NCATS).
